Laboratory results reported in article PMC4336329 (PLoS ONE, 2015).
Hit rate of the full screen: of about 310,000 compounds, about 14,000 (4.5%) showed an effect of 50% or more. The effect is printed as a negative number. Shown is part of a subset that was picked to be rich in strong results.

biological target: human ether-à-go-go-related gene (hERG) potassium channel (human, UniProt Q12809); test: primary screen, population patch clamp on CHO cells stably expressing hERG; higher = less effect of the substance
Sequence (Q12809 whole entry, looked up): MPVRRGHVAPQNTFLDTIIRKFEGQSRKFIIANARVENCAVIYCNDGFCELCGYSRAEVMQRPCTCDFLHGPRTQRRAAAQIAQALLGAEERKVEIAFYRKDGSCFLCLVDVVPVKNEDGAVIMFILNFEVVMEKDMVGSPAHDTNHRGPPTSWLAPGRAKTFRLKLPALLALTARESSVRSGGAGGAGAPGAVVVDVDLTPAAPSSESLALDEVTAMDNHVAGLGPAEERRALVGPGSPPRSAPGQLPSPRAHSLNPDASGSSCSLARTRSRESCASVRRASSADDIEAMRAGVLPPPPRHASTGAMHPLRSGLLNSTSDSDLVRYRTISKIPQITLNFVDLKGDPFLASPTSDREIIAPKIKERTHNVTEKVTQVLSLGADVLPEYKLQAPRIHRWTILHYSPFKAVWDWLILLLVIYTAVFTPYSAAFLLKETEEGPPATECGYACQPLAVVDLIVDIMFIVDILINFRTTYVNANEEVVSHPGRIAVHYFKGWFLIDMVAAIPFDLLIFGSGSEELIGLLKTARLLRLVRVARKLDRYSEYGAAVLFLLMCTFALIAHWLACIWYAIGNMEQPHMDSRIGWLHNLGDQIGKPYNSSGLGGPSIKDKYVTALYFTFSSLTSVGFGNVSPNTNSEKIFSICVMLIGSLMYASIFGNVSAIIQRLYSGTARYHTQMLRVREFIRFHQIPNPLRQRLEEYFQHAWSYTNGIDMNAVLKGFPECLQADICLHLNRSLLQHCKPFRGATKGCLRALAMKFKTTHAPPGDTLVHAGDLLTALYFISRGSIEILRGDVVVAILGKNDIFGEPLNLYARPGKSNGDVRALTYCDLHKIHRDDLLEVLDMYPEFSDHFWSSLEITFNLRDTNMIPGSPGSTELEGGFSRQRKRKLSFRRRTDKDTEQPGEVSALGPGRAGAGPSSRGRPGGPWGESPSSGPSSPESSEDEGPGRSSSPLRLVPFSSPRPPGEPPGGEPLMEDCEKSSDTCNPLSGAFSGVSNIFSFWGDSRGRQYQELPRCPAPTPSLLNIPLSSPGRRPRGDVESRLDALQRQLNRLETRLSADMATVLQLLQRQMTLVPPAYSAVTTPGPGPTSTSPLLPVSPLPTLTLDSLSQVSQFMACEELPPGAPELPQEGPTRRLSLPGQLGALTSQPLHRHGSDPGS
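Note: peak tail current of the secondary pulse compared with the same well before compound.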

| Compound | hERG current change (%, negative = inhibition) at 10uM [%] |
| --- | --- |
| COc1ccc2cc(C(=O)C3CCCN(C(=O)c4csnn4)C3)ccc2c1 (centres unmarked) | -13.2 |
| O=[N+]([O-])c1ccc(NC2CCN(Cc3ccccc3)CC2)c([N+](=O)[O-])c1 | -85.4 |
| O=S(=O)(c1cnc[nH]1)N1CCN(c2ccc(F)cc2)CC1 | -3 |
| Cc1ccn2cc(-c3cnoc3C)nc2c1 | 6.49 |
| COCc1ccc(C(=O)N2CCCC(Nc3ccc(C(C)C)cc3)C2)o1 (centres unmarked) | -0.274 |
| CNCc1ccccc1Sc1cccc(O)c1.O=C(O)/C=C\C(=O)O | 7.03 |
| CCOc1ccc2c(c1)c(N=NC(N)=S)c(O)n2C | 1.21 |
| Cn1c(Cc2cccc3ccccc23)nnc1SCC(=O)N1CCN(c2cccc(Cl)c2)CC1 | -25.7 |
| CCOC(=O)C1=C(COC(=O)CCOc2cc(C)ccc2C)NC(=O)NC1C (centres unmarked) | -26.5 |
| Cl.c1ccc2c(Nc3ccc4c(c3)OCCO4)c3c(nc2c1)CCC3 | -52.3 |
| COc1ccc2cc(C#N)c(SCC(=O)N3CC(=O)Nc4ccccc43)nc2c1 | 14.9 |
| COC(=O)Cc1ccc(NC(=S)N2CCN(CCO)CC2)cc1 | 3.63 |
| CC1(C)Cc2c(cnn2-c2ccccc2)C(NC(=O)c2ccc[n+]([O-])c2)C1 (centres unmarked) | 2.3 |
| Cn1c(NC(=O)C[n+]2cc(-c3ccc(F)cc3)n3c2CCC3)cc(=O)n(C)c1=O.[Cl-] | 1.04 |
| CCOC(=O)c1sc2ncn(C(CC)C(=O)OCC)c(=O)c2c1C (centres unmarked) | 1.12 |
| CSc1cccc(CN2CCC(CCC(=O)NC3CC3)CC2)c1 | -62.6 |
| O=C(c1ccco1)N1CCN(Cc2cccc(C(F)(F)F)c2)CC1 | -5.15 |
| Nc1nonc1-n1nncc1-c1ccccc1 | 1.98 |
| COc1cc(CC(=O)OCC(=O)N2CC(C)CC(C)C2)cc(OC)c1OC (centres unmarked) | 30.9 |
| CCOC(=O)c1ccccc1NC1c2ccccc2C(=O)N1C1CCN(C(=O)OCC)CC1 (centres unmarked) | -56.4 |
| COc1ccc(OC)c(N/C(=N/c2nc(C)cc(C)n2)NC(C)=O)c1 | 14.5 |
| COc1ccc2cc(CCNC(=O)c3cccc([N+](=O)[O-])c3)c(=O)[nH]c2c1 | -79.2 |

| Compound | hERG current change (%, negative = inhibition) at 10uM [%] |
| --- | --- |
| O=C(CSc1nncs1)N1CCN(C(=O)c2ccco2)CC1 | 5.31 |
| C[N+](C)(CC#Cc1ccccc1)CC(=O)c1ccccc1.[Br-] | -13.5 |
| O=C(Nc1ccccc1)c1cc(S(=O)(=O)Nc2cccnc2)ccc1Cl | -3.06 |
| NC(=O)C(c1ccccn1)c1ncc(C(F)(F)F)cc1Cl (centres unmarked) | 11.7 |
| COc1cc(NC(=O)C(C)N2CCN(C(=O)C3CC3)CC2)cc(OC)c1 (centres unmarked) | -16.1 |
| COc1ccc(CCNC(=O)c2ccc(-c3ccc([N+](=O)[O-])cc3Cl)o2)cc1 | 4.64 |
| Nc1ccc2c(c1)COC2=O | 4.55 |
| c1ccc(C(c2ccccc2)c2noc(CN3CCN(CC4CC4)CC3)n2)cc1 | -61.6 |
| COc1ccc(C=Nc2cccc3ncccc23)cc1 | 4.44 |
| CN(CC(=O)Nc1cccc(F)c1)C(=O)C1CCN(C(=O)c2ccc(Cl)cc2)CC1 | -55.5 |
| COc1cc(/C=C/C(=O)OCC(=O)Nc2sc3c(c2C#N)CCC(C)C3)ccc1OCC#N (centres unmarked) | 12.1 |
| CN(C)c1nc(N)c([N+](=O)[O-])c(N2CCCCCC2)n1 | 2.69 |
| Cc1ccc(CNC(=O)c2ccc(N3CCC4(CC3)CC(c3ccccc3)=NO4)c(NC(=O)c3cccc(C)c3)c2)cc1 | -6.37 |
| c1ccc(-c2[nH]ncc2-c2nc3ccccc3[nH]2)cc1 | -11 |
| COc1ccc(NC(=O)c2c(C)noc2-c2snnc2C)cc1 | -1.51 |
| CCN(CC)CCOc1ccc2nc(N(C)C)sc2c1.Cl | 11.1 |
| COc1ccc(-c2cc(C(=O)NCC3CCCO3)c3ccccc3n2)c(OC)c1 (centres unmarked) | -0.667 |
| COc1cc(OC)c2ccc(=O)oc2c1C(CC(=O)N1CCOCC1)c1ccc2c(c1)OCO2 (centres unmarked) | -0.731 |
| O=C(c1ccc(COc2ccc(Cl)cc2)o1)N1CCN(Cc2ccc3c(c2)OCO3)CC1 | -12.7 |
| O=C(OCC(=O)N1CCOCC1)c1ccc(N2CCOCC2)c([N+](=O)[O-])c1 | 19.9 |
| CCOc1ccc(CN2CCN(c3ncnc4scc(-c5ccccc5)c34)CC2)cc1 | -75.3 |
| CCN(CC)C(=O)CSc1nc2cc(OC)c(OC)cc2c(=O)n1Cc1ccc(Cl)cc1 | -77 |

| Compound | hERG current change (%, negative = inhibition) at 10uM [%] |
| --- | --- |
| CCCc1cc(C(=O)N2CCCC(N3CCN(c4ccc(F)cc4)CC3)C2)no1 (centres unmarked) | -73 |
| NC(N)=NS(=O)(=O)c1ccc(NC(=S)NC(=O)c2ccncc2)cc1 | 2.9 |
| O=C(NO)c1ccc(OC(F)F)cc1 | 7.91 |
| CCOC(=O)SC1=N/C(=C\c2ccc(N(C)C)cc2)C(=O)S1 | 14.9 |
| COc1cc2c(cc1OC)C(C(=O)N1CCOCC1)C(c1cccs1)N(C)C2=O (centres unmarked) | 4.09 |
| COc1ccc2cnn(-c3ccc(OC(F)(F)Cl)cc3)c(=O)c2c1OC | 6.28 |
| O=C(CSc1ncnc2scc(-c3ccccc3)c12)Nc1ccc(C(=O)O)cc1 | 8.17 |
| c1ccc(CC(Nc2ccccn2)c2ccccc2)cc1 (centres unmarked) | -52.8 |
| Cc1nc2ccccc2n1Cc1ccc(Cl)cc1 | -2.56 |
| O=C(C[n+]1cc(-c2ccc(F)cc2)n2c1CCC2)Nc1nc(-c2ccc(F)cc2)cs1.[Cl-] | -76.7 |
| CCC(C)(C)c1ccc(OCCCC[n+]2ccccc2)c(C(C)(C)CC)c1.[Br-] | -67.2 |
| CSc1ccc(CN(C)C(=O)CSCC(=O)Nc2cc(C)on2)cc1 | 6.59 |
| Cc1oc2c(c1C(=O)NCc1cccnc1)C(=O)c1ccccc1C2=O | -47 |
| Cc1cc(/C=C2/C(=O)N(C)C(=S)N2C)c(C)n1C1CC1 | 4.03 |
| Cc1c(C(=O)Nc2c(C)n(C)n(-c3ccccc3)c2=O)oc2ccc(Cl)cc12 | -51.3 |
| CN1CCc2c(sc3c2C(=O)NC(/C=C/c2ccco2)N3)C1 (centres unmarked) | -27.4 |
| CN(C)c1ccc(C(=S)Nc2ccccc2)cc1 | 12.5 |
| Cc1cc(C)c2nc(C)cc(N/N=C/c3ccc(O)cc3)c2c1 | -33.7 |
| COc1ccc(-c2oc(/N=C/N3CCOCC3)c(C#N)c2-c2ccc(OC)cc2)cc1 | 13.9 |
| CCOc1cc(C(=O)OCC(=O)Nc2ccc(SC(F)F)cc2)cc(OCC)c1OCC | 4.57 |
| CCCc1ccc(C2=Nn3c(nnc3C(C)C)SC2)cc1 | -6.25 |
| COC(=O)c1nnn(-c2nonc2N)c1CN1CCc2ccccc21 | 4.57 |

| Compound | hERG current change (%, negative = inhibition) at 10uM [%] |
| --- | --- |
| Cn1c(COc2ccc(F)cc2)nc2ccccc21 | -0.759 |
| CC(C)=CCc1c(O)ccc2c1OC(c1ccc(O)c(O)c1)CC2=O (centres unmarked) | 9.78 |
| Cc1ccc(CCNC(=O)C2CCN(S(=O)(=O)c3ccc4c(c3)NC(=O)C(C)S4)CC2)cc1 (centres unmarked) | -2.94 |
| CCCc1cc(=O)oc2c(C)c(OCC(=O)NCCCn3ccnc3)ccc12 | -75.3 |
| CCOC(=O)C1(CCOc2ccccc2)CCN(Cc2cccs2)CC1 | -81.8 |
| O=C(COC(=O)c1ccccc1O)Nc1ccc(S(=O)(=O)N2CCCCC2)cc1 | 3.29 |
| O=C(CNC(=O)c1ccco1)OCc1ccc(C(=O)c2ccccc2)cc1 | -69.2 |
| Cc1ccc2cc3c(NS(=O)(=O)c4cccc5nonc45)nn(CC(C)C)c3nc2c1 | 9.9 |
| CCN(CC)c1ccc(C=O)c(OC)c1 | -9.16 |
| C/C(=N\NC(=O)CN1CCN(Cc2ccccc2)CC1)c1ccncc1 | -35.8 |
| O=C(N/C(=C\c1ccc(F)cc1)C(=O)N1CCCCCC1)c1ccccc1 | -11.6 |
| COc1ccc(-n2nc3c(N4CCC(C(=O)N5CCC(C)CC5)CC4)nnc(C)c3c2C)cc1 | -46.3 |
| CCc1ccc2[nH]c(=O)c(CN(CCCO)C(=O)NCc3ccccc3)cc2c1 | -13 |
| COCn1c(-c2ccccc2)nc2ccccc21 | -5.43 |
| COc1ccc(CCNC(=S)Nc2ccc(S(=O)(=O)Nc3ncccn3)cc2)cc1OC | 21.2 |
| CCOc1ccc(-n2c(-c3ccc(Cl)cc3)c[n+]3c2SCC3)cc1.[Br-] | -80.9 |
| Cl.Fc1ccc(COc2cccc(CNCc3ccncc3)c2)cc1 | -40.6 |
| Cc1cc(C(=O)Nc2ccc(F)cc2C)n(-c2ccccc2)n1 | 12.6 |
| CSc1ncc(C(=O)Nc2cccc(Cl)c2)c(C)n1 | 10.9 |
| CC1Cc2ccccc2N1C(=O)CSc1nc2c(c(=O)n(C)c(=O)n2C)n1Cc1ccccc1 (centres unmarked) | -33.7 |
